High-throughput results as filed in PubChem BioAssay.
HCV inh – blocks hepatitis C virus; Huh7.5.1 HCVcc-Cre infection, luciferase reporter, 44 h; Potency, µM (doses to about 41.8 µM), most hits filed as inhibitors; 3.4% of 340,000 active; AID 651820
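Reporter virus HCVcc-Cre (~0.5 moi) infects cells exposed to compound; seeding density 1,000 cells/well with 4 h settling beforehand. Luminescence, 15 sec read, taken 44 h post-infection following a 15 min RT substrate incubation.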
Pf growth 96h – P. falciparum growth inhibition at 96 hour, primary screen for plastid delayed-death inhibitors; 6.9% of 320,000 active; P. falciparum luciferase reporter growth, 96 h; Potency, µM (series often up to 28.7 µM), usual class: inhibitors
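Parasite growth measured via integrated firefly luciferase reporter in P. falciparum. Infected erythrocytes at 2% hematocrit, 0.05% parasitemia final were treated 96 hours at 37 C under 5% CO2, and luminescence was read.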
AMA1-RON2 inh – AMA1-RON2 (P. falciparum) interaction inhibition; Potency, µM (highest dose often 58.2 µM), actives largely listed as inhibitors; AID 720542; 0.2% of 360,000 active; AlphaScreen AMA1-biotinylated RON2 peptide binding; note: nearly all actives have a fitted effect of over 45% in size
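AMA1 (3D7) with his tag at 25 nM final met compounds first, then biotinylated RON2 peptide at 25 nM; detection used donor plus acceptor beads, 10 µg/mL apiece, read by AlphaScreen after 30 min at room temperature.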
Pf growth 48h – inhibits P. falciparum growth in the first generation, 48 h; P. falciparum luciferase growth in erythrocytes, 48 h; Potency, µM (top dose mostly 28.7 µM), hits mostly inhibitors; 5.9% of 310,000 active
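Here the parasites carry a stable luciferase gene and grow inside erythrocytes in Albumax-based RPMI medium with compound for one erythrocytic cycle. Activity is scored as loss of luminescent signal.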
Numbers stand for hits; 0 = inactive; ? = inconclusive; - = no result shown; ! = not active in a repeat; [ ] = remark or other dose. This is a sample that favours compounds with a hit; in the whole collection about 11% have one here. Calls come from the whole dose curve; as a rule, active = well fitted curve in the direction sought with a large enough effect; inconclusive = small, poorly fitted or top-dose-only effect, or another doubt; inactive = no such curve, though single readings can be large; an effect the other way counts as inactive or inconclusive.

SMILES | HCV inh | Pf growth 96h | AMA1-RON2 inh | Pf growth 48h
Cc1ccc(NC(=O)CSc2ccc(-c3ccccn3)nn2)cc1 | ? | ? | 0 | ?
S=C(Nc1ccccc1Cl)N(Cc1ccccc1)Cc1cccnc1 | 0 | 0 | 0 | 0
O=c1c2sc3nc(N4CCOCC4)c4c(c3c2ncn1C(c1ccccc1)c1ccccc1)CCCC4 | 0 | - | 0 | -
COc1cccc(C(=O)NCC2CCCN(C(=O)Cc3cccc(C)c3)C2)c1OC (stereo unspecified) | - | - | 0 | -
CCOC(=O)N1CCN(S(=O)(=O)N2CCCC(C(=O)NCCc3ccc(OCC)c(OCC)c3)C2)CC1 (stereo unspecified) | ? | 0 | 0 | 0
CCN(CC)c1nc(-c2ccc(C(=O)NN)cc2)nc(-c2ccc(C(=O)NN)cc2)n1 | 0 | ? | 0 | -
CC(C)n1ncc2c(C(=O)Nc3cccc(C#N)c3)cc(C3CC3)nc21 | 11µM | 5.2µM | 0 | 6.6µM
O=C1N=C(N2CCN(c3ccccc3)CC2)S/C1=C/c1cccs1 | 0 | 13.1µM | 0 | 0
CN(c1ccccc1)S(=O)(=O)c1cccc(NC(=O)c2cc(=O)c3ccccc3o2)c1 | 11µM | 10µM | 0 | ?
CCNC(=O)N(C)C[C@H]1N[C@@](C)(C(=O)OC)[C@H]2C(=O)N(C)C(=O)[C@@H]12 | 0 | - | 0 | -
COc1ccc(S(=O)(=O)N2CCCC2C(=O)n2nc(C)cc2C)cc1 (stereo unspecified) | 0 | ? | 0 | 0
CCN1C(=O)NC(=O)/C(=C\c2cn(CC(=O)N3CCCCC3C)c3ccccc23)C1=O (stereo unspecified) | 0 | 6.6µM | 0 | 0
O=S(=O)(NCCc1ccc(Cl)cc1)c1cccc2cccnc12 | 0 | 9.3µM | 0 | 0
CCC(C)Sc1cc(-c2nc3ccccn3c2NC2CCCCC2)ccc1OC (stereo unspecified) | ? | ? | 0 | 4.15µM
CC(C)C[C@@H](CO)NS(=O)(=O)c1c(F)cccc1F | 3.55µM | - | 0 | -
C=CCn1c(SCC(=O)Nc2ccccc2OC)nc2c([nH]c3ccccc32)c1=O | 0 | 4.15µM | 0 | ?
COc1cc(NC(=O)c2ccc(C(C)(C)C)cc2)c(OC)cc1NC(=O)CN1CCCCC1 | 0 | 0 | 0 | 6.6µM
Cc1ccc(N=Nc2c(C)[nH]n(C(N)=S)c2=O)cc1 | 2.8µM | ? | 0 | ?
Cc1c(Cl)cccc1NC(=S)N1CCN(c2ccc([N+](=O)[O-])cn2)CC1 | 0 | 0 | 0 | 0
CC(=O)NC12CC3CC(C1)CC(C(=O)OCC(=O)Nc1ncc(Cl)cc1Cl)(C3)C2 | 0 | 12µM | 0 | ?
Cc1cccc(Cl)c1NC(=S)N1CCN(c2ccc([N+](=O)[O-])cn2)CC1 | ? | 1.7µM | 0 | 1.7µM
Cc1ccc(N2CCN(C(=O)N3CCOCC3)CC2)c(C)c1 | 0 | ? | 0 | 0
CS(=O)(=O)c1ccc(Sc2nc3ccccc3s2)c([N+](=O)[O-])c1 | ? | ? | 0 | 13µM
CCN(CC(=O)Nc1cc(S(=O)(=O)N2CCCCC2)ccc1Cl)Cc1ccccc1 | ? | 10µM | 0 | 10µM
COc1cccc(/C(O)=C2/C(=O)C(=O)N(CCN3CCOCC3)C2c2cccnc2)c1 (stereo unspecified) | 0 | - | 0 | ?
SMILES | HCV inh | Pf growth 96h | AMA1-RON2 inh | Pf growth 48h
COc1cccc(/C=N/Nc2nc3ccccc3n3cnnc23)c1O | ? | ? | 0 | ?
CN1CCN(Cc2cn[nH]c2-c2ccc(F)cc2F)[C@@H](c2ccccc2)C1 | 0 | 2.6µM | 0 | 0
Cc1ccc(S(=O)(=O)NCc2ccc(C(=O)N3CCN(Cc4ccccc4)CC3)cc2)cc1 | 4µM | ? | 0 | -
Cc1onc(-c2ccccc2)c1CNC(=O)Nc1cccc(Cl)c1 | ? | 9.28µM | 0 | 0
CC(=O)Oc1cc(C(=O)OCC(=O)NC23CC4CC(CC(C4)C2)C3)cc(OC(C)=O)c1OC(C)=O | 0 | - | 20µM | -
COc1nc(NCCc2ccc(OC)c(OC)c2)nc(OC)n1 | 0 | - | 0 | 0
Cc1cc(Nc2ccc(C)c(C)c2)n2nc(C)nc2n1 | 0 | ? | 0 | 0.74µM
O=C(c1cccc(NC2=NC3CS(=O)(=O)CC3S2)c1)N1CCN(c2cccc(Cl)c2)CC1 (stereo unspecified) | 0 | 0 | 0 | 0
Cc1ccc(Nc2nc(Nc3ccc(C)cc3)nc(SC3=NCCS3)n2)cc1 | ? | 13µM | 0 | -
O=C(/C=C/c1c[nH]c2ccccc12)c1cccc2ccccc12 | ? | 9.3µM | 0 | 0
O=[N+]([O-])c1ccc(N2CCN(S(=O)(=O)c3ccc(Cl)c(Cl)c3)CC2)cc1NCCN1CCOCC1 | 0 | 6.6µM | 0 | ?
CC[C@H](C)/C=C(C)/C=C/C1=CC2=C(Cl)C(=O)[C@@](C)(OC(C)=O)C(=O)C2=CO1 | 0 | - | ? | -
CC(C)c1cn(CC[C@@H]2CC[C@@H](NC(=O)C3CCCCC3)[C@@H](CO)O2)nn1 | - | - | 0 | -
CCN(CC)CCCNC(=O)CSc1nc(C)cc(C)n1 | 0 | 0 | 0 | 0
CC(=O)Nc1cccc(-c2cc(C)c3cc4c(cc3n2)OCO4)c1 | ? | 0 | 0 | 0
O=C(Nc1ncn[nH]1)c1cccc(S(=O)(=O)N2CCOCC2)c1 | 0 | 0 | 0 | 0
Cc1cccc(Nc2nc(N)c([N+](=O)[O-])c(NCc3ccccc3)n2)c1 | ? | ? | 0 | ?
Cc1nn2c(N3CCN(c4ccccn4)CC3)cc(C(C)C)nc2c1-c1ccccc1 | ? | ? | 0 | 3.3µM
O=C(Nc1ccc(Cl)cc1)N1CCC(c2nc(-c3ccccc3Cl)no2)CC1 | 7.1µM | - | 0 | 1.9µM
CC(C)(C)c1ccc(C(=O)N2CCC2(C)C(=O)NCc2ccc3c(c2)OCO3)cc1 (stereo unspecified) | - | - | 0 | -
NC(=O)c1cc(S(=O)(=O)NC2CCCCC2)co1 | 0 | 0 | 0 | 0
O=C(Nc1cccc([N+](=O)[O-])c1)N1CCCCCC1 | 0 | 3.7µM | 0 | 0
CCOC(=O)C1CCCN(S(=O)(=O)c2cnc(Cl)c(Br)c2)C1 (stereo unspecified) | ? | 0 | 0 | 0
CCC(=O)N1CCN(c2ccc(NC(=O)COc3ccc(C)cc3C)cc2)CC1 | ? | 0 | 0 | ?
N/C(=N\OC(=O)N1c2ccccc2Sc2ccccc21)c1ccccc1 | 0 | ? | 0 | ?
SMILES | HCV inh | Pf growth 96h | AMA1-RON2 inh | Pf growth 48h
CCOC(=O)N1CCC(N2Cc3cccc(C(=O)Nc4ccc(F)cc4)c3C2=O)CC1 | ? | 0 | 0 | 3.29µM
CCSc1nnc(NC(=O)CSc2nc3c(c(=O)n2CCOC)SC(C)C3)s1 (stereo unspecified) | 0 | 0 | 0 | ?
COc1ccc(COc2cc(-c3cccc(OC)c3)nc3ccc(NC(=O)c4ccc(OC)cc4)cc23)cc1 | 7.08µM | 4.65µM | 0 | 13.1µM
CC(NC(=O)CSc1ncn[nH]1)c1ccc(Cl)cc1Cl (stereo unspecified) | 0 | 0 | 0 | 0
CCOC(=O)N1CCN(C(=O)c2oc3ccc(S(=O)(=O)N4CCCCCC4)cc3c2C)CC1 | ? | ? | 0 | 11.7µM
O=C(/C=C/c1ccco1)Nc1ccc(C(=O)N2CCOCC2)cc1 | 0 | 9.3µM | 0[11.6 µM] | 0
Cc1sc2c(c1C)C(c1ccc(C(C)(C)C)cc1)=NCC(=O)N2CC(=O)Nc1nccs1 | 0 | 10.4µM | 0 | ?
Cc1cc(C)cc(NC(=O)C2CCCN(S(=O)(=O)c3cnc[nH]3)C2)c1 (stereo unspecified) | 0 | 3.3µM | 0 | 0
COc1ccc(NC(=O)NC23CC4(C)CC(C)(CC(C)(C4)C2)C3)cc1OC | ? | ? | 0 | 2.6µM
Cn1cc([N+](=O)[O-])c(C(=O)N/N=C/c2ccc3c(c2)OCO3)n1 | 0 | ? | 0 | 0
O=C(NNc1c2ccccc2nc2ccccc12)c1ccc(Cl)cc1 | ? | 0 | 0 | 13µM
Cc1ccc(NC(=O)CSc2nc(NS(=O)(=O)c3ccccc3)cc(=O)[nH]2)cc1 | 0 | 3.7µM | 0 | -
